Data as given in PubChem BioAssay (NCI).
About 79,000 compounds went through this panel and 15% of them were active in at least one assay; those are over-represented in the sample as a whole. Active and inactive are the calls of the source. Cut-off read from the data, not from the text of the source: active = growth inhibition above about 70%; inactive = the rest.

What was measured:
[1] = NCI Yeast Anticancer Drug Screen. Data for the rad50 strain (AID 155);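 note: 0% = growth of vehicle-only cultures of the same strain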; conditions: S. cerevisiae rad50 strain growth inhibition, hits give high values
How it was run: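 Vehicle-treated cultures provide the reference for the growth inhibition reported for compound-exposed, repair-deficient yeast.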

[2] = NCI Yeast Anticancer Drug Screen. Data for the mec2-1 strain (AID 157); conditions: S. cerevisiae mec2-1 strain, hits give high values
How it was run: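 Mutant yeast (mec2-1) grown with compound; growth inhibition relative to vehicle control reported.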

[3] = NCI Yeast Anticancer Drug Screen. Data for the sgs1 mgt1 strain (AID 161);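 note: 0% = growth of cultures given vehicle only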; conditions: S. cerevisiae sgs1 mgt1 strain, hits give high values
How it was run: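 Compounds are added to genetically altered yeast, and growth is compared with cultures given vehicle alone to give percent inhibition.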

[4] = NCI Yeast Anticancer Drug Screen. Data for the cln2 rad14 strain (AID 165);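 note: 0% = growth equal to vehicle treated cultures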; conditions: S. cerevisiae cln2 rad14 strain, hits give high values
How it was run: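 Readout is yeast growth inhibition versus vehicle-treated controls, using a strain with cln2 and rad14 alterations exposed to compound.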

[5] = NCI Yeast Anticancer Drug Screen. Data for the bub3 strain (AID 167); conditions: S. cerevisiae bub3 mutant strain, hits give high values
How it was run: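 Mutant yeast screening strain plus compound; vehicle-treated cultures serve as the 0% inhibition reference.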

[6] = NCI Yeast Anticancer Drug Screen. Data for the mlh1 rad18 strain (AID 175); conditions: S. cerevisiae mlh1 rad18 strain growth inhibition, hits give high values
How it was run: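 Genetically defined yeast (DNA repair-deficient) exposed to compounds; growth inhibition determined relative to vehicle.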

[7] = at 5.0 µM (retest, dose inferred, filed as 0.5)
[8] = at 50.0 µM (retest, dose inferred, filed as 5.0)

Measured: growth inhibition

OC(Cn1cncn1)(Cn1cncn1)c1ccc(Cl)cc1Cl
active: [4]; [7] 71% | [4]; [8] 77% | [5]; [8] 74%
inactive: [1]; [7] 66% | [1]; [8] 65% | [1]; at 50.0 µM 62.6% | [2]; [7] 62% | [2]; [8] 59% | [2]; at 50.0 µM 54.5% | [3]; [7] 38% | [3]; [8] 65% | [3]; at 50.0 µM 63.2% | [4]; at 50.0 µM 60.8% | [5]; [7] 65% | [5]; at 50.0 µM 56.7%

CC1CCC2(CC1)OCC(C)O2 (stereo unspecified)
inactive: [1]; [7] 4% | [1]; [8] 1% | [1]; at 50.0 µM -19.9% | [2]; [7] 16% | [2]; [8] 5% | [2]; at 50.0 µM 5.45% | [3]; [7] -2% | [3]; [8] -12% | [3]; at 50.0 µM -24.4% | [4]; [7] 26% | [4]; [8] 15% | [4]; at 50.0 µM 19.8% | [5]; [7] 27% | [5]; [8] 34% | [5]; at 50.0 µM -0.9% | [6]; [7] 7% | [6]; [8] 1% | [6]; at 50.0 µM -8.8%

CC(=O)N(C)NC(=O)c1ccccc1
inactive: [1]; [7] 1% | [1]; [8] -6% | [1]; at 50.0 µM 10.4% | [2]; [7] -1% | [2]; [8] 2% | [2]; at 50.0 µM -12.8% | [3]; [7] 1% | [3]; [8] -4% | [3]; at 50.0 µM -10.2% | [4]; [7] -8% | [4]; [8] 5% | [4]; at 50.0 µM 27.3% | [5]; [7] -2% | [5]; [8] -1% | [5]; at 50.0 µM 12.9% | [6]; [7] 0% | [6]; [8] -5% | [6]; at 50.0 µM -4.7%

Cc1cc(OC(=O)CCl)ccc1C(C)(C)C
active: [6]; at 50.0 µM 84.6%
inactive: [1]; [7] 1% | [1]; [8] 12% | [1]; at 50.0 µM 56.4% | [2]; [7] 2% | [2]; [8] 13% | [2]; at 50.0 µM 40.5% | [3]; [7] 0% | [3]; [8] 1% | [3]; at 50.0 µM 56.4% | [4]; [7] 5% | [4]; [8] 5% | [4]; at 50.0 µM 5.5% | [5]; [7] 0% | [5]; [8] 5% | [5]; at 50.0 µM 30.5% | [6]; [7] 2% | [6]; [8] 18%

CC(=O)OC1CCC(C(C)(C)C)C(C)C1 (stereo unspecified)
inactive: [1]; [7] 3% | [1]; [8] 43% | [1]; at 50.0 µM 11.4% | [2]; [7] 5% | [2]; at 50.0 µM 45.5% | [3]; [7] 6% | [3]; [8] 42% | [3]; at 50.0 µM 43.4% | [4]; [7] 2% | [4]; [8] 68% | [4]; at 50.0 µM 9.55% | [5]; [7] -4% | [5]; [8] 67% | [5]; at 50.0 µM 32.9%
active: [2]; [8] 70%

COc1ccc(C2C3CCCC(C3=O)C(c3ccc(OC)cc3)N2N=O)cc1 (stereo unspecified)
active: [1]; at 50.0 µM 84% | [2]; at 50.0 µM 86.9% | [3]; [8] 77% | [4]; [8] 71% | [4]; at 50.0 µM 88.8% | [5]; [8] 72% | [5]; at 50.0 µM 85.2% | [6]; [8] 77% | [6]; at 50.0 µM 96.5%
inactive: [1]; [7] 0% | [1]; [8] 68% | [2]; [7] 11% | [2]; [8] 64% | [3]; [7] -4% | [3]; at 50.0 µM 59.5% | [4]; [7] -6% | [5]; [7] -2% | [6]; [7] -3%

C=C1CC(Cn2cc(Br)c(=O)[nH]c2=O)(c2ccc(Br)cc2)OC1=O (stereo unspecified)
active: [1]; [8] 98% | [1]; at 50.0 µM 97.8% | [2]; [8] 98% | [2]; at 50.0 µM 98.7% | [3]; [8] 98% | [3]; at 50.0 µM 97.8% | [4]; [8] 90% | [4]; at 50.0 µM 97.2% | [5]; [8] 97% | [5]; at 50.0 µM 97.2% | [6]; [8] 99% | [6]; at 50.0 µM 98.7%
inactive: [1]; [7] 14% | [2]; [7] 30% | [3]; [7] 29% | [4]; [7] 19% | [5]; [7] 4% | [6]; [7] 40%

Cc1cc(O)c(/C=N/c2nc(-c3cccc([N+](=O)[O-])c3)cs2)c(=O)o1
active: [1]; [8] 99% | [2]; [8] 100% | [3]; [8] 100% | [4]; [8] 99% | [5]; [8] 100%
inactive: [1]; [7] 40% | [1]; at 50.0 µM 37.9% | [2]; [7] 42% | [2]; at 50.0 µM 30% | [3]; [7] 52% | [3]; at 50.0 µM 51.2% | [4]; [7] 22% | [4]; at 50.0 µM 31% | [5]; [7] 51% | [5]; at 50.0 µM 37.7%

CCN(CC)c1ccc(N=Nc2ccc(-c3nc4ccc[n+](C)c4s3)cc2)cc1
active: [1]; [7] 99% | [1]; [8] 99% | [1]; at 50.0 µM 89.6% | [2]; [7] 99% | [2]; [8] 99% | [2]; at 50.0 µM 88.8% | [3]; [7] 99% | [3]; [8] 99% | [3]; at 50.0 µM 88.2% | [4]; [7] 100% | [4]; [8] 100% | [4]; at 50.0 µM 88.2% | [5]; [7] 99% | [5]; [8] 99% | [5]; at 50.0 µM 91.1% | [6]; [7] 99% | [6]; [8] 99% | [6]; at 50.0 µM 88.8%

CCCC(=O)Oc1ccc(-c2ccc(Br)cc2)cc1
active: [1]; [8] 93% | [1]; at 50.0 µM 92.8% | [2]; [8] 93% | [2]; at 50.0 µM 93.6% | [3]; [8] 88% | [3]; at 50.0 µM 88.8% | [4]; [8] 93% | [4]; at 50.0 µM 90.2% | [5]; [8] 95% | [5]; at 50.0 µM 89.8% | [6]; [8] 94% | [6]; at 50.0 µM 95.8%
inactive: [1]; [7] 4% | [2]; [7] 11% | [3]; [7] 3% | [4]; [7] -6% | [5]; [7] 39% | [6]; [7] -7%
